# Measurements taken from the supplement of paper PMC3334620.
# Whole data set: some 33,000 sequences, median “E-score (-0.5 to 0.5)” near -0.013, cut for the highest 2% near 0.3. For the sample, the highest values were picked, then their nearest neighbours and some sequences at random.
# Biological target: T1, Msn1 (UniProt P22148)
# T1 sequence: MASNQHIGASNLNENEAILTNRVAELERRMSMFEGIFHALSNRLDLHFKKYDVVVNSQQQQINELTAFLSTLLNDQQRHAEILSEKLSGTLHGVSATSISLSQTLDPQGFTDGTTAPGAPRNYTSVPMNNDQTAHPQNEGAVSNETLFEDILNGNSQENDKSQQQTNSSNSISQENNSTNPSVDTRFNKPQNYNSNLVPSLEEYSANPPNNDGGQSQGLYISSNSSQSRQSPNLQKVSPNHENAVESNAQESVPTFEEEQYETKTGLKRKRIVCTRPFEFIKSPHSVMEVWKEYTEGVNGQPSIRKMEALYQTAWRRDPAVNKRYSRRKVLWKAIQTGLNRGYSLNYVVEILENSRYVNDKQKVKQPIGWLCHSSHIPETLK
# Assay: PBM E-score (8-mer binding enrichment) (E-score (-0.5 to 0.5)); higher = stronger / more preferred TF binding
# Conditions: protein concentration: 200 nM; construct: GST-full length
# Protocol: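 Universal 'all 10-mer' protein binding microarrays (Agilent AMADID 015681) probed with GST-tagged S. cerevisiae TFs (full-length or DBD) made by in vitro transcription/translation (PURExpress), about 100-200 nM. Bound TF was detected with fluorescent anti-GST. Each ungapped 8-mer (which stands for itself and its reverse complement) is scored by the PBM enrichment score (E-score), a modified Wilcoxon-Mann-Whitney statistic from -0.5 to +0.5, computed with the Universal PBM Analysis Suite. Scale: above 0.35 generally sequence-specific binding.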
row,Sequence,PBM E-score
1,CCTTGTAC,0.183
2,ATGCTCCC,-0.341
3,CGGCTCTA,-0.00727
4,CCCTCTGA,-0.174
5,CCTAACGC,-0.129
6,AAGCGCTA,-0.0275
7,ATATTCCG,0.321
8,ATTATGTG,0.151
9,GCATGTCA,0.261
10,AGTTATTA,0.0736
11,GAGACCTA,-0.0946
12,ACTTGTCA,0.369
13,ATAGACAG,0.202
14,TCTGGACA,0.381
15,AAGCATTA,-0.0789
16,GGGACCAC,-0.255
17,CTTCCAGA,-0.0473
18,ATGACAAG,0.298
19,CCGTTGAA,0.00808
20,AAATTTGA,0.19
21,CTACAATC,0.0383
22,AAAAATAG,0.189
23,CCTCCTGA,-0.153
24,CCGGCTCC,-0.269
25,CTTGTGTC,0.304

row,Sequence,PBM E-score
1,AATGGACA,0.438
2,AACTTTGA,0.12
3,TAGACTAA,-0.0893
4,AGACATCG,0.226
5,AGACATCC,0.328
6,CCCTCGAG,-0.11
7,ACAAACTG,0.158
8,ACCATAAA,0.173
9,ACTTGTGA,-0.103
10,AAGTCTTG,0.0419
11,TGGGTCAA,-0.0713
12,AGAGGAGG,-0.382
13,GCACATTA,-0.0601
14,CTAAATTA,0.144
15,CGTATGGC,0.0738
16,AAAAATGC,0.0785
17,AACAGTAG,-0.0756
18,AATATTAA,0.318
19,TCAAATAA,0.234
20,ACACACCA,0.183
21,AGCATGTC,0.318
22,GCTACCGA,-0.00569
23,GCCTTCCA,-0.367
24,ACTTTGTA,0.129
25,ACGTGCCT,-0.148

row,Sequence,PBM E-score
1,CAGCGAAG,-0.193
2,CACATTCC,0.0503
3,CGGTATCC,-0.224
4,AGCTGGTC,-0.0428
5,CATGACAG,0.13
6,ACATGCCT,-0.119
7,AAGTCCAG,0.244
8,ACGTCCTA,0.354
9,ATTGTCTC,0.378
10,ACTTGTCC,0.467
11,ACTGGACC,-0.137
12,ATTCAGGC,0.0647
13,CTGGCGTA,-0.252
14,AACTTGAA,0.101
15,CCGTTGTC,0.304
16,AGCCCCGC,-0.0507
17,GAGAGACA,0.246
18,ATGTCACC,0.303
19,GCATTTGA,0.051
20,TAGGTAGA,0.0723
21,ATGGGATG,-0.177
22,GCACAAAC,0.0596
23,CGACAAAG,0.294
24,CGACACAA,0.00596
25,TTCCGAAA,0.0799

row,Sequence,PBM E-score
1,CGAATAAC,0.0021
2,ATAAAGTC,0.305
3,AACGACAA,0.262
4,GACATTCA,0.449
5,AAGAGGGT,-0.12
6,GTCGGGTA,0.0767
7,AGGGACAT,0.488
8,ATGAGACA,0.358
9,CACACTAC,-0.188
10,AGTCTTAA,0.11
11,AAGACATT,0.414
12,CGGTACAG,0.054
13,AGCTCTTA,-0.0201
14,AACAAATC,0.0327
15,AGAGTTAT,-0.0142
16,CCTAGCTC,-0.148
17,ATTGTTCG,0.259
18,CTCTTACC,0.0706
19,AAGTACAT,0.356
20,GGTCAAAC,0.114
21,AGCCACGA,-0.181
22,GTCCGACA,0.322
23,CTAGGATA,-0.13
24,CGAACATA,0.128
25,ATACTAGA,0.125

row,Sequence,PBM E-score
1,AAAGGACA,0.445
2,ATATTGTG,-0.00984
3,CGTCACAA,0.137
4,CACACAAA,0.115
5,AGCACATG,-0.0192
6,CTTAGAGA,-0.00262
7,GCTCAAGA,-0.102
8,ATATGTAC,0.371
9,AGACATAA,0.373
10,ATTTGGAG,-0.0358
11,CATTGTCA,0.158
12,CATGTCCG,0.436
13,AAGTACAA,0.306
14,AATGTATA,0.323
15,ACAAATCG,0.276
16,GCACGACA,-0.045
17,ACTAGACG,0.112
18,CCAGTACG,-0.0732
19,AATATTGC,0.218
20,AACATAGA,-0.021
21,ATGTGCTC,0.0447
22,AGTCCAAA,0.214
23,CGGGACGA,0.115
24,ACTGACCT,-0.063
25,AAGTCCCG,0.283

row,Sequence,PBM E-score
1,CAAAGGGC,-0.0864
2,AAAGTCCC,0.344
3,GGACCGGA,0.113
4,AAGACACG,0.248
5,CATAGATC,0.0219
6,ACTGTCTC,-0.00421
7,ATGACAAC,0.311
8,TACAAGTA,0.0835
9,GGGGCCAC,-0.325
10,ATTGGACC,-0.101
11,ATGTCTCG,0.333
12,CGCAAAGC,0.0415
13,CGACAACC,0.0461
14,AATGTCGC,0.398
15,TAGGACCA,0.202
16,CCAATTCC,0.0443
17,CCTCTCAG,-0.339
18,CTGTCTGA,0.0827
19,AACATACC,0.107
20,CCTTGTCA,0.0263
21,CGTTGTCA,-0.023
22,GTCCTACA,0.385
23,AAGGTACA,0.166
24,ATCTTTGG,-0.0763
25,ACATTTAC,0.333

row,Sequence,PBM E-score
1,CGATTGAC,0.151
2,ACAAACAA,0.277
3,CTGACAAG,0.161
4,GTCCGAGA,0.326
5,AAGGGCAG,-0.102
6,AACAAAAC,0.199
7,ACCGGACA,0.306
8,AAATGGAA,0.131
9,TACATGAA,0.117
10,GCAAACCC,-0.225
11,TGTCGCAA,0.324
12,AGATGTAA,0.102
13,AAATGTCA,0.456
14,AATACATG,0.0057
15,AACGAGTC,-0.0621
16,CAGACAGA,0.0672
17,TAGCAGGA,0.0461
18,AAATTAAA,0.355
19,GCTTCTTA,-0.0464
20,ATGACAGG,0.105
21,ACAGCCTG,-0.0349
22,CGAGTGAC,0.0781
